Screens deposited in PubChem BioAssay by Sanford-Burnham Center for Chemical Genomics.
Only a selection was taken, and hits are over-represented in it overall.
DUSP3 inh: VHR1 (DUSP3) phosphatase inhibition. actives 0.7% (n = 50,000). recombinant VHR phosphatase, colorimetric substrate read-out. P51452. inhibition, % at 20 µM; in the data active = inhibition above about 60%
Target sequence (P51452 whole entry, looked up): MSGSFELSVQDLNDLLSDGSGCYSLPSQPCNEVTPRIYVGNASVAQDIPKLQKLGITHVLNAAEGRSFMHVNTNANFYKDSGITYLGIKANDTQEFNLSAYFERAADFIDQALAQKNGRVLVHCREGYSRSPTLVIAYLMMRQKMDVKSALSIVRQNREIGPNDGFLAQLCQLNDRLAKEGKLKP
Large screens that a line does not name were inactive.

CCOc1ccc2oc(-c3ccccc3)c(C(=O)O)c2c1	none
COC(=O)c1c(-c2cccc(C)c2)csc1N	DUSP3 inh 94
COc1ccc(S(=O)(=O)N2CCN(C(=O)c3cccc(F)c3)CC2)cc1	none
C=CCN1C(=O)/C(=C\c2ccc(-c3ccc([N+](=O)[O-])cc3Cl)o2)C(=O)NC1=S	none
Cc1ccc(C)n1-c1ccc(Cl)cc1C(=O)O	DUSP3 inh 84.6
COc1ccc(OC)c(/C=C2/SC(=S)N(CNc3cccc(Cl)c3)C2=O)c1	none
NNC(=O)CNC(c1ccccc1)c1cc(Br)ccc1NC(=O)c1ccccc1Cl (stereo not given)	none
O=C1N=c2ccc(Cl)cc2=C1c1sc(=S)n(Cc2ccco2)c1O	DUSP3 inh 68
CCCCn1c(O)c(C2=c3ccccc3=NC2=O)sc1=S	none
CCOC(=O)CSCCOc1ccc(C=C2C(=O)NC(=S)NC2=O)cc1OC	none
O=C1NC(=S)N(c2cccc(Br)c2)C(=O)/C1=C/c1ccc(O)c(Cl)c1	none
CC(C)(C)N1C(=O)c2ccc(C(=O)Nc3ccc(I)cc3C(=O)O)cc2C1=O	none
COc1ccccc1OCCOc1ccc(Br)cc1/C=N/n1cnnc1	none
O=C(Cc1ccccc1)Nc1ccc(Br)cc1C(=O)O	none
CCOC(=O)c1c(NC(=O)c2cccc(C)c2)sc(C(=O)Nc2ccccc2F)c1C	none
COc1ccc(CN2CCN(CC3CC=CCC3)CC2)c(OC)c1OC (stereo not given)	none
COc1ccc(N2C(=O)C=CC2=O)cc1	none
CCOC(=O)C1=C(O)/C(=C/c2ccc(-c3ccccc3)cc2)SC1=Nc1ccc(OC)cc1	DUSP3 inh 114.6
N#CCCn1c(=S)oc2ccccc21	none
O=C(O)CC(Cc1ccc(Br)cc1)C(=O)O (stereo not given)	none
Cc1cc(OCC(=O)NCc2ccc(F)cc2)cc(C)c1Cl	none
CCc1c(C)sc(NC(=O)c2cccnc2)c1C(N)=O	none
CCN1C(=O)C(=Cc2cccn2-c2ccc([N+](=O)[O-])cc2)C(=O)N(CC)C1=S	DUSP3 inh 73
CCN1C(=O)/C(=C/c2c(OC)ccc3ccccc23)C(=O)NC1=S	none
O=C1/C(=C/c2ccc(Cl)cc2)SC(=S)N1CCS(=O)(=O)O	DUSP3 inh 80
NC1=NC(=O)/C(=C\c2ccc(-c3ccccc3Cl)o2)S1	none
O=C(O)CN1C(=O)/C(=C\c2ccc(-c3ccccc3Cl)o2)SC1=S	DUSP3 inh 83
COc1cc(C(=O)O)c(-n2c(C)ccc2C)cc1OC	none
COc1ccccc1N1CCN(/N=C\c2cc(OC)c(OC(C)=O)c(OC)c2)CC1	none
Cc1ccc(NC(=O)CSc2nsc(SCC(=O)Nc3ccc(C)cc3)c2C#N)cc1	none
COc1cccc(/C=C2/C(=O)NC(=O)N(c3cccc(C)c3)C2=O)c1O	DUSP3 inh 107
Cc1ccc(-c2nnc(NC(=O)c3cccs3)s2)cc1	none
C=C(CC(Cc1ccccc1)C(=O)O)c1ccccc1 (stereo not given)	DUSP3 inh 96.8
CCOC(=O)c1c(NC(=O)c2cccc(OC)c2)sc(C(=O)Nc2ccccc2F)c1C	DUSP3 inh 115.1
C=CCN1C(=O)/C(=C\c2ccc(-c3ccc(OC)cc3[N+](=O)[O-])o2)C(=O)NC1=S	none
Cc1ccc2nc(-c3ccc(N4C(=O)C5C6c7ccccc7C(c7ccccc76)C5C4=O)cc3)sc2c1 (stereo not given)	none
FC(F)(F)c1ccc(-c2nnc3ccc4ccccc4n23)cc1	none
CC(=O)Nc1ccc(S(=O)(=O)NC(=O)CC(C)C)cc1	none
Cc1ccc(C)n1-c1ccc(Cl)c(C(=O)O)c1	none
CCOc1ccc(N2C(=O)NC(=O)/C(=C\c3ccc(I)o3)C2=O)cc1	none
O=[N+]([O-])c1ccc2c(c1)C1C=CCC1C(c1ccc(Cl)cc1)N2 (stereo not given)	none
O=C(Cn1nnc(-c2ccccc2)n1)Nc1ccccc1[N+](=O)[O-]	none
CCOc1ccc(N2C(=O)CC(N3CCCCC3)C2=O)cc1 (stereo not given)	DUSP3 inh 102.2
O=C1NC(=S)NC(=O)C1=Cc1ccc(-c2ccc([N+](=O)[O-])cc2Br)o1	DUSP3 inh 64.2
O=C1NC(=S)S/C1=C/c1cccc(OCc2ccccc2)c1	none
O=C(Nc1cccc(Cl)c1)Nc1ccc(Br)cn1	none
CCc1cc(C)nc2cc(-c3ccccc3)nn12	none
Cc1ccsc1/C=C1/SC(=S)N(CCCCCC(=O)O)C1=O	none
CCC(=O)N1CC(=O)Nc2ccc(C)cc2C1c1ccccc1 (stereo not given)	none
CNc1nc2ccc(C)cn2c(=O)c1/C=N/O	none
Cc1ccc(NCC(=O)N/N=C\c2ccc(OC(=O)c3ccccc3)cc2)cc1	none
C=CCN1C(=O)/C(=C\c2ccc(C)o2)C(=O)NC1=S	none
Cc1ccc(N2NC(=O)/C(=C\c3ccco3)C2=O)cc1C	none
CC1=C(C(=O)OCC(Cl)(Cl)Cl)C(c2ccccc2F)NC(=O)N1 (stereo not given)	none
O=C(O)C1CCCCC1C(=O)Nc1nc2ccc(Br)cc2s1 (stereo not given)	none
COC(=O)CN1C(=O)/C(=C\c2ccc(Cl)cc2)SC1=S	none
Cc1ccc(C)n1-c1ccc(C(=O)NN)c(Cl)c1	DUSP3 inh 90
COc1cc(C(=O)N2N=C(c3ccccc3)CC2c2ccccc2)cc(OC)c1OC (stereo not given)	none
O=C(Nc1ccccc1)N1CCN(Cc2ccc3c(c2)OCO3)CC1	DUSP3 inh 101.2
CCn1cc(/C=C2\C(=O)NC(=O)N(c3ccccc3)C2=O)c2ccccc21	none
COCCCNC(=O)CC(=O)N/N=C/c1cccc(OC)c1OC	none
O=C(NCC1c2ccccc2CCN1C(=O)c1cccs1)C1CCCCC1 (stereo not given)	none
CS(=O)(=O)N(Cc1ccccc1)c1ccc(C(=O)Nc2ccc(Oc3ccccc3)cc2)cc1	none
O=C(O)c1cc(-c2cccc([N+](=O)[O-])c2)nc2ccccc12	none
O=C1/C(=C\c2ccc(-c3cccc(Cl)c3)o2)SC(=S)N1CCS(=O)(=O)O	DUSP3 inh 91
Cc1cc(Br)c(-c2ccc(/C=C3/NC(=S)NC3=O)o2)cc1C	DUSP3 inh 91
Cc1cccc(OCC(=O)Nc2cccc(I)c2)c1	none
O=C1NC(=S)N/C1=C\c1ccc(-c2cc([N+](=O)[O-])ccc2Br)o1	none
NC1=NC(=O)/C(=C\c2ccc(-c3cccc(C(=O)O)c3)o2)S1	none
Cc1cc(OCC(=O)NCc2ccc(Cl)cc2)ccc1Br	none
CCOc1ccc(C2CC(=O)NC(SCc3ccccc3)=C2C#N)cc1OC (stereo not given)	none
O=C(O)c1cccc2c1NC(c1cccc(Cl)c1Cl)C1CC=CC21 (stereo not given)	none
Clc1ccc(N2CCN(/N=C/c3ccccc3Cl)CC2)cc1	none
O=C(Nc1cccc(Cl)c1)/C(=C\c1ccco1)NC(=O)c1cccs1	none
O=C1NN(c2ccc(Cl)c(Cl)c2)C(=O)/C1=C/c1cccc(Br)c1	none
O=c1c2ccccc2nc(/C=C/c2c[nH]c3ccccc23)n1-c1cccc([N+](=O)[O-])c1	none
CC(C)c1ccc(/C=C/C(=O)N2CCN(c3ccc(F)cc3)CC2)cc1	none
C=CCN1C(=O)/C(=C\c2ccc(-c3ccc(Br)cc3)o2)C(=O)NC1=S	none
